IL-1B inflam inh – qHTS for Inhibitors of Inflammasome Signaling: IL-1-beta AlphaLISA Primary Screen | THP-1 LPS/ATP IL-1B secretion, AlphaLISA, 16 h; hits give low values | activity change, % at 57.5 µM | 4.7% of 360,000 active; in the data active means activity change below about -50%; inconclusive means mostly about -30% to -49%
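Secreted IL-1B measured by AlphaLISA bead assay after 16 h compound exposure of THP-1 cells; compounds (final up to 57.5 uM) added 1 h before LPS (250 ng/mL) and ATP (1.25 mM) stimulation; lower signal means less secretion.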
TDP1 cell noCPT – qHTS for Inhibitors of human tyrosyl-DNA phosphodiesterase 1 (TDP1): qHTS in cells in absence of CPT. Potency, µM (doses to about 46.2 µM), inactives show at the top dose activity change, negative = growth inhibition, actives largely listed as inhibitors. 15% of 420,000 active. DT40 Tdp1-/- hTDP1 cells, no CPT, ATP luminescence, 48 h. AID 686978, 2013; further: potency means the concentration at half of the fitted maximal effect; nearly all actives have a fitted effect of over 55% in size
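Cells were dispensed at 400 per well, compounds added by pin tool, plates incubated ≥48 hr at 37 °C, then CellTiter-Glo added for 30 min at room temperature before luminescence reading. Line: DT40 Tdp1-/- complemented with hTDP1; camptothecin omitted.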
ELG1 repair inh – qHTS screen for small molecules that inhibit ELG1-dependent DNA repair in human embryonic kidney (HEK293T) cells expressing luciferase-tagged ELG1. HEK293T ELG1-luciferase reporter, luminescence, 16 h; DNA damage induced by 5-fluorouridine. Potency, µM (top dose mostly 46.1 µM), inactives show at the highest dose activity change, negative = inhibition, usual class: inhibitors. 2.3% of 330,000 active. AID 504467, 2011; further: potency means the concentration at half of the fitted maximal effect; nearly all actives have a fitted effect of over 55% in size
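Quantitative HTS, concentration-response format. 2,000 cells/well co-treated with 5-fluorouridine and compound, 16 hr in 5% CO2 at 37 °C; ONE-Glo luminescence read after 30 min.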
Giardia kill – Small Molecules that selectively kill Giardia lamblia: qHTS; 0.15% of 340,000 active; activity change, % at 7.66 µM, hits read low; Giardia lamblia trophozoite viability; in the data active means activity change below about -80%; inconclusive means between about -30% and that limit;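 further: parasites exposed to compound for two days anaerobically before the ATP read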
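Viability, read as ATP luminescence: trophozoites at 100 cells/well, compound added, 48 hrs anaerobic at 37 deg C, then 15-30 min room-temperature development before reading.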
TDP1 inh – qHTS Assay for Inhibitors of Tyrosyl-DNA Phosphodiesterase (TDP1); recombinant TDP1, AlphaScreen DNA substrate cleavage; 0.28% of 350,000 active; AID 485290, 2010; Potency, µM (doses to about 130 µM), without a hit: at the top dose activity change, negative = inhibition, usual class: inhibitors; Tyrosyl-DNA phosphodiesterase 1 (Homo sapiens), Q9NUW8; further: potency means the concentration at half of the fitted maximal effect; nearly all actives have a fitted effect of over 40% in size
Target sequence (Q9NUW8 whole entry, looked up): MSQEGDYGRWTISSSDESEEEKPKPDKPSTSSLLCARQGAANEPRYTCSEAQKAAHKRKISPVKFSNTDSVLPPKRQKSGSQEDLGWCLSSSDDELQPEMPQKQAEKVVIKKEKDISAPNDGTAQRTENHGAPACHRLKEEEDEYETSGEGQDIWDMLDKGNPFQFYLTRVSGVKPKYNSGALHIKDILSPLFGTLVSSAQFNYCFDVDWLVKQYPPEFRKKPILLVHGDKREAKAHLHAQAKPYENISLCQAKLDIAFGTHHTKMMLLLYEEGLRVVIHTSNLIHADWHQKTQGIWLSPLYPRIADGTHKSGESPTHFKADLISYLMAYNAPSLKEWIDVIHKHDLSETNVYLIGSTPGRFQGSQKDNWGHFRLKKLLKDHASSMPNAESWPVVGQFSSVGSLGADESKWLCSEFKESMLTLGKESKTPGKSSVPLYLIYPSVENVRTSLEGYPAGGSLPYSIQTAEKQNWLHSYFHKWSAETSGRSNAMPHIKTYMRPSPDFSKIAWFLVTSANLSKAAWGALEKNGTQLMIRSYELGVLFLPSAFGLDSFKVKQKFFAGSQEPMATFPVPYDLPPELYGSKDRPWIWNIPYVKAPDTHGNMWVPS
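E. coli-derived human Tdp1, 1 nM final. Cpd preinc 15 min RT; substrate 15 nM final, 5 min RT; AS bead mix 10 ug/ml final, 10 min RT. Signal loss = tyrosine-FITC cleavage. No-enzyme wells = max signal.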
TDP1 cell CPT – qHTS for Inhibitors of human tyrosyl-DNA phosphodiesterase 1 (TDP1): qHTS in cells in presence of CPT; chicken DT40 Tdp1-/-;hTDP1 cells + 20 nM CPT, ATP luminescence, 48 h; Potency, µM (series often up to 46.2 µM), for inactives: at the top dose activity change, negative = growth inhibition, most hits filed as inhibitors; 12% of 420,000 active; AID 686979, 2013; further: potency means the concentration at half of the fitted maximal effect; nearly all actives have a fitted effect of over 55% in size
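Chicken DT40 Tdp1-/- cells stably complemented with human TDP1 were seeded at 400 cells/well in medium containing 20 nM camptothecin, exposed to pin-transferred compounds, and grown at 37 °C for at least 48 hr. Viability was read as ATP luminescence.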
An asterisk follows results filed as active; u = inconclusive; x = no result given; [ ] = dose if it differs, or a comment. Sampled rows, rich in hits. Any-hit rate of the full collection: about 19%. Unless noted, the call rests on the fitted dose curve; in most records, active means well fitted curve in the direction sought with a large enough effect; inconclusive means small, poorly fitted or top-dose-only effect, or another doubt; inactive means no such curve, though single readings can be large; an effect the other way counts as inactive or inconclusive. On the % scale 0 is the no-effect control and ±100 the full control effect.

SMILES | IL-1B inflam inh | TDP1 cell noCPT | ELG1 repair inh | Giardia kill | TDP1 inh | TDP1 cell CPT
COc1ccc(CCn2c(N3CCN(C)CC3)nc3c2c(=O)[nH]c(=O)n3C)cc1 | 4 | -17% | -1% | -22 | 2% | -11%
C[C@H]1CN=C2N(CCNC(=O)CCC3CCCCC3)[C@H](Cc3ccc(O)cc3)CN21 | -11 | u | -5% | 7 | 4% | u
C=CCn1c(C)cc(C(=O)CSc2nnc(NCc3ccccc3)s2)c1C | -5 | 15µM* | 26% | -17 | 9% | 9.2µM*
C[C@H](NC(=O)c1nc[nH]c1C(=O)NCC(=O)OCc1ccccc1)c1ccccc1 | 3 | 18µM* | -19% | -22 | x | u
O=C(O)/C=C/c1ccc(Cn2ccnc2)cc1 | 24 | 3% | x | 3 | x | -19%
C=CCn1c(COc2ccccc2F)nnc1SCC(=O)c1c[nH]c2ccccc12 | -3 | 23µM* | u | 12 | 5% | 26µM*
Cc1cccn2c(=O)nc(SCC(=O)Nc3ccc4c(c3)OCCO4)nc12 | 8 | -5% | 5% | -2 | -4% | -24%
Cc1cccc(N2CCN(S(=O)(=O)c3ccc4oc(=O)c5ncn(C)c5c4c3)CC2C)c1 (stereo not given) | x | 4% | x | x | 0% | -11%
CCC(C)NC(=O)Cn1c(=O)n(-c2ccc(OC)cc2)c(=O)c2ccc(C(=O)NCc3ccc(C)cc3)cc21 (stereo not given) | -17 | -10% | -4% | -3 | -3% | 14%
CO/N=C/NC(=O)c1ccc([N+](=O)[O-])c(CS(=O)(=O)c2ccc(Cl)cc2)c1 | 0 | 10µM* | -2% | -1 | 5% | 7.3µM*
Cc1cc(C)n(CC(O)COc2ccc(Cl)cc2Cl)n1 (stereo not given) | -52* | 21µM* | u | 6 | x | u
Cc1ccc(SCC(=O)OCC(=O)N(CC(C)C)C2CCS(=O)(=O)C2)cc1C (stereo not given) | 9 | -25% | -4% | -11 | 0% | -26%
Cc1ccccc1Cn1c(CN2CCN(c3ccc(F)cc3)CC2)nc2c1c(=O)n(C)c(=O)n2C | x | x | -6% | x | 0% | x
COc1ccccc1NS(=O)(=O)c1cc(C(=O)NC2CCN(Cc3ccccc3)CC2)ccc1C | -11 | u | x | 9 | x | u
Cc1nnc(N2CCCC(C(=O)NCc3cccc(F)c3)C2)c2nn(-c3ccccc3)c(C)c12 (stereo not given) | u | 13µM* | u | -14 | 4% | u
Cc1cc(C)nc(-c2cccc3c2OC(CNC(=O)C2CCOC2)C3)n1 (stereo not given) | x | -13% | x | x | x | 1%
COc1ccc(-c2nc(-c3ccc(O)cc3O)cs2)cc1OC | -67* | u | 9% | -10 | 7% | u
CCc1nc2c(OCC=C(C)C)cccn2c1N(C)C(=O)c1ccc(OC)cc1 | 63 | 13µM* | x | x | x | 23µM*
Cc1ccc(NC(=S)Nc2ccc(C(C)C)cc2)cc1S(=O)(=O)N1CCCCCC1 | -89* | 16µM* | 12µM* | -5 | 1% | 23µM*
O=C(CCS(=O)(=O)c1cccs1)Nc1ccc(C(=O)Nc2ccccc2F)cc1 | x | -11% | x | x | -4% | u
Cc1cccc(NC(=O)c2ccc([N+](=O)[O-])s2)c1C | -15 | 21µM* | u | u | -5% | 15µM*
CN(C)CCn1c(COc2ccccc2)nc2ccccc21 | -1 | -12% | x | 7 | x | u
COc1ccc(/C=N/NC(=O)C2c3ccccc3-c3ccccc32)cc1 | 6 | 21µM* | u | 10 | 5% | u
CC(C)(C)OC(=O)CNC(=O)c1[nH]cnc1C(=O)NC(c1ccccc1)c1ccccc1 | u | u | -12% | 41 | x | 23µM*
COc1ccc(NC(=O)c2cc(-c3ccncc3)nc3ccccc23)c(OC)c1 | -20 | u | u | -2 | 2% | u
SMILES | IL-1B inflam inh | TDP1 cell noCPT | ELG1 repair inh | Giardia kill | TDP1 inh | TDP1 cell CPT
COc1ccc(CCNC(=S)NC2CCN(Cc3ccccc3)CC2)cc1OC | 29 | -11% | -26% | -4 | -7% | 6%
Cc1ccc(-c2nnn(CC(=O)N(Cc3ccccc3)C(C(=O)NC(C)(C)C)c3ccncc3)n2)o1 (stereo not given) | -1 | 0% | -4% | -22 | 8% | 2%
CCC(=O)N1CCc2cc(CNS(=O)(=O)c3ccc(NC(=O)CC(C)C)cc3)ccc21 | x | 18µM* | x | x | 3% | 21µM*
Cc1ccc(C(=S)NCS(=O)(=O)c2ccc(C)cc2)cc1 | -3 | 13µM* | 5% | -1 | 12% | 13µM*
CCc1ccccc1Nc1cc(C(=O)NC2CCC(C)CC2)c2ccccc2n1 (stereo not given) | x | u | x | x | 7% | 12µM*
Cc1nn(-c2ccccc2)c2[nH]c(=O)c(CNc3ccc4c(c3)OCCO4)cc12 | -7 | -21% | 21% | 6 | 7% | -23%
Cc1ccc(NC(=O)C(=O)NCC(c2ccc3c(c2)OCO3)N2CCOCC2)c(C)c1 (stereo not given) | x | u | x | x | 4% | u
CCOc1ccc(-c2nnc(Nc3ccc(S(N)(=O)=O)cc3)c3ccccc23)cc1 | x | -23% | x | x | x | 4%
COc1cc(C(=O)Nc2ccc(N(C)C)cc2)cc(OC)c1OC | -9 | u | u | 15 | 7% | 21µM*
Cc1ccc(-c2noc(Cn3nc(C(=O)O)c4ccccc4c3=O)n2)cc1 | -7 | -6% | 27% | 0 | x | -1%
CNC(=O)c1ccc(Nc2nnc(-c3ccc(C)c(S(=O)(=O)NCC4CCCO4)c3)c3ccccc23)cc1 (stereo not given) | u | 13µM* | u | 3 | -3% | 26µM*
COc1cc(C)ccc1N(CCCN1C(=O)c2cccc3cccc(c23)C1=O)C(=O)c1cccs1 | -7 | 9.2µM* | 21µM* | 24 | 5% | 9.2µM*
Cc1ccccc1Nc1ccc(S(=O)(=O)N2CCOCC2)cc1[N+](=O)[O-] | u | u | -23% | -2 | 2% | u
CC1CCC(NC(=O)c2ccc3c(c2)N(Cc2cccc(F)c2)C(=O)c2ccccc2S3)CC1 (stereo not given) | x | u | x | x | -8% | -20%
Cc1cccc(CNc2ncnc3ccc(-c4ccc5c(c4)OCCO5)cc23)c1 | x | x | u | 3 | 3% | x
COC(=O)c1c(NC(=O)CN2CCCC(C)C2)c2c(C)cccc2n1C (stereo not given) | -11 | 6.5µM* | -13% | -14 | 5% | u
Cc1noc(C)c1COc1ccc(C(=O)Nc2ccccc2)cc1 | 5 | -17% | -13% | -2 | 3% | -17%
CCCCCn1nc(C(=O)OCC(=O)c2c(N)n(C)c(=O)n(C)c2=O)c2ccccc2c1=O | -53* | 21µM* | u | 7 | 0% | u
O=C(CCC1CCCN(C(=O)CC2=CCCCC2)C1)N1CCN(c2ccccn2)CC1 (stereo not given) | 0 | 16µM* | u | 11 | 2% | u
CCOC(=O)C1=C(C)NC2=C(C(=O)c3ccccc32)C1c1ccc([N+](=O)[O-])o1 (stereo not given) | -66* | 16µM* | u | -95* | 9% | 23µM*
